The values below come from the supplement of paper PMC10127200.

Where a name gives a salt, the structure may show the parent alone.

Holding throughout (assay): Euclidean distance of Cell Painting phenotypic profile (signed KS, 77 features) to DMSO centroid (dimensionless distance); 5 or 10 uM (library dependent); higher = stronger phenotypic change vs DMSO (phenoactivity)
Holding throughout (conditions): 48 h

For one experiment, the system named is 786-O. A digest of the protocol: (§1)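 Five cancer lines and a healthy fibroblast line received library compounds at 10 or 5 uM (library-dependent, 0.1% DMSO final) for 48 h. Stained cells were imaged confocally at 20X (9 fields/well). Harmony extracted 77 features, each scored as a signed Kolmogorov-Smirnov statistic against same-plate vehicle wells. Profiles were plate-position corrected, correlation-weighted and replicate-averaged at the top dose. Phenoactivity is the Euclidean distance from each profile to the median vehicle profile.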

The test system of another experiment is A549. A digest of the protocol:
as §1

The next experiment concerns DU145. A digest of the protocol: as §1
The test system of another experiment is FB. A digest of the protocol: as §1
The test system of another experiment is HEPG2. A digest of the protocol: as §1
A further experiment has as its system OVCAR4. The method, boiled down: as §1

For the compound `CCCCOc1cc(C(=O)NCCN(CC)CC)c2ccccc2n1` [Dibucaine HCl], the Euclidean distance was determined as 1.45 in the experiment on 786-O; 1.68 with A549; 1.23 with DU145; 1.07 with FB; 1.52 with HEPG2; 1.07 with OVCAR4.

For the compound `C[C@H](Oc1cc(-c2cnn(C3CCNCC3)c2)cnc1N)c1c(Cl)ccc(F)c1Cl` [(S)-crizotinib], the Euclidean distance in the experiment with 786-O came to 3.79; with A549, 3.26; in the experiment with DU145 it was 2.55; in the experiment on FB, 4.85; in the experiment on HEPG2, 3.67; in the experiment with OVCAR4, 2.78.

As to `Nc1nc(NC2CC2)c2ncn([C@H]3C=C[C@@H](CO)C3)c2n1` [Abacavir], the Euclidean distance in the experiment with 786-O is 1.46; in the experiment on A549, 0.752; with DU145, 1.02; in the experiment on FB, 1.21; in the experiment on HEPG2, 0.494; with OVCAR4, 1.25.

For `CN(C)CC(=O)Nc1ccc2[nH]c(=O)c3ccccc3c2c1`, the Euclidean distance with 786-O amounted to 1.25; in the experiment with A549, 1.08; in the experiment on DU145, 0.921; with FB it was 1.3; with HEPG2, 1.34; in the experiment with OVCAR4, 1.07.

As to `O=C1c2cccc(O)c2C(=O)c2c(O)cc(CO)cc21` [Aloe-emodin], the Euclidean distance with 786-O is 1.1; with A549, 1.14; in the experiment with DU145 it was 1.2; with FB, 1.05; with HEPG2 it was 1.08; in the experiment with OVCAR4, 1.41.

With `CCCCCCCCCCCCCCCCn1cc[n+](Cc2ccccc2)c1C`, the Euclidean distance in the experiment on 786-O turned out to be 3.58; with A549, 4.18; with DU145 it was 2.89; with FB, 2.94; with HEPG2 it was 4.61; in the experiment with OVCAR4, 4.19.

For the compound `CC(C[N+](C)(C)C)OC(N)=O` (stereo not drawn) [Bethanechol chloride], the Euclidean distance in the experiment with 786-O came out at 1.22; in the experiment with A549, 0.995; in the experiment with DU145, 0.866; in the experiment on FB it was 0.979; in the experiment with HEPG2 it was 1.03; in the experiment with OVCAR4, 0.949.

As for `NC1=NCC2c3ccccc3Cc3ccccc3N12` (stereo not drawn) [Epinastine HCl], the Euclidean distance in the experiment on 786-O is 1.16; with A549, 1.15; in the experiment on DU145 it was 1.13; in the experiment with FB it was 1.2; in the experiment with HEPG2, 0.717; with OVCAR4, 1.43.

For the compound `OC[C@H]1O[C@@H](c2ccc(F)c(Cc3cc4ccccc4s3)c2)[C@H](O)[C@@H](O)[C@@H]1O` [Ipragliflozin (ASP1941)], the Euclidean distance was 0.648 in the experiment with 786-O; 0.591 with A549; 0.895 in the experiment with DU145; 0.802 with FB; 0.412 in the experiment on HEPG2; 0.699 with OVCAR4.

Regarding `COC(=O)[C@H](c1ccccc1Cl)N1CCc2sccc2C1` [Clopidogrel], the Euclidean distance is 2.53 in the experiment with 786-O; 2.3 in the experiment on A549; 2.44 in the experiment with DU145; 2.99 in the experiment on FB; 1.3 in the experiment with HEPG2; 2.4 in the experiment with OVCAR4.

Take `CNCCCN1c2ccccc2CCc2ccccc21` [Desipramine Hydrochloride]: the Euclidean distance in the experiment on 786-O is 0.817; with A549, 1.07; with DU145, 1.11; in the experiment on FB, 1.73; with HEPG2 it was 1.43; in the experiment on OVCAR4, 1.25.

For `C[C@@H]1O[C@@H](OC[C@H]2O[C@@H](Oc3c(-c4ccc(O)c(O)c4)oc4cc(O)cc(O)c4c3=O)[C@H](O)[C@@H](O)[C@@H]2O)[C@H](O)[C@H](O)[C@H]1O` [Rutin], the Euclidean distance came to 1.11 in the experiment with 786-O; 0.756 in the experiment with A549; 0.783 in the experiment with DU145; 0.933 in the experiment on FB; 0.632 with HEPG2; 0.909 in the experiment with OVCAR4.

Turning to `c1cc(-c2cnn3cc(-c4ccc(N5CCNCC5)cc4)cnc23)c2cccnc2c1`, the Euclidean distance in the experiment on 786-O was found to be 5.15; with A549 it was 5.05; with DU145 it was 4.45; in the experiment with FB, 6.55; with HEPG2, 5.9; in the experiment on OVCAR4, 6.68.

For `O=C(Nc1cccc(Nc2ncc(Br)c(NCCc3cnc[nH]3)n2)c1)N1CCCC1`, the Euclidean distance turned out to be 2.94 with 786-O; 3.51 with A549; 3.14 in the experiment on DU145; 3.05 in the experiment on FB; 2.43 in the experiment on HEPG2; 3.33 with OVCAR4.

Take `Cc1cc(Nc2ncnc3ccc(NC4=NC(C)(C)CO4)cc23)ccc1Oc1ccn2ncnc2c1` [Irbinitinib (ARRY-380. ONT-380)]: the Euclidean distance was determined as 1.56 in the experiment with 786-O; 1.62 with A549; 1.3 with DU145; 1.15 in the experiment on FB; 1.12 with HEPG2; 1.29 in the experiment on OVCAR4.

With `CCN(CC)CCNC(=O)c1cc(S(C)(=O)=O)ccc1OC` [Tiapride Hydrochloride], the Euclidean distance with 786-O is 0.725; in the experiment on A549, 0.496; with DU145, 0.652; with FB, 0.955; with HEPG2 it was 0.542; in the experiment with OVCAR4 it was 0.874.

Turning to `OCc1ccc(Cl)cc1Cl` [2.4-dichlorobenzyl alcohol], the Euclidean distance with 786-O was 0.68; in the experiment with A549, 0.36; in the experiment with DU145 it was 1.13; in the experiment on FB, 0.663; with HEPG2, 0.329; in the experiment on OVCAR4 it was 1.56.

As to `COC(=O)c1ccc(O)cc1` [Methyl 4-hydroxybenzoate], the Euclidean distance in the experiment on 786-O is 0.944; in the experiment with A549, 0.453; in the experiment with DU145, 0.654; in the experiment on FB it was 0.862; with HEPG2 it was 0.627; in the experiment with OVCAR4, 1.19.

With `C=CCc1ccccc1OCC(O)CNC(C)C` (stereo not drawn) [Alprenolol hydrochloride], the Euclidean distance in the experiment on 786-O turned out to be 0.84; in the experiment with A549, 0.761; in the experiment with DU145, 1.36; with FB, 1.77; in the experiment with HEPG2, 0.91; with OVCAR4 it was 1.07.

Turning to `OCCN(CCO)c1nc(N2CCCCC2)c2nc(N(CCO)CCO)nc(N3CCCCC3)c2n1` [Dipyridamole], the Euclidean distance came to 1.24 in the experiment with 786-O; 0.954 in the experiment on A549; 1.33 in the experiment with DU145; 0.963 in the experiment on FB; 0.833 in the experiment with HEPG2; 0.968 with OVCAR4.

For the compound `O=C(NC[C@H]1CN(c2ccc(N3CCOCC3=O)cc2)C(=O)O1)c1ccc(Cl)s1` [Rivaroxaban], the Euclidean distance was 1.33 with 786-O; 1.15 in the experiment on A549; 0.946 in the experiment with DU145; 0.949 in the experiment on FB; 0.52 in the experiment with HEPG2; 1.51 in the experiment with OVCAR4.

On to `CCc1cccc2c3c([nH]c12)C(CC)(CC(=O)O)OCC3` (stereo not drawn) [Etodolac], for which the Euclidean distance in the experiment on 786-O amounted to 0.711; in the experiment with A549, 0.964; in the experiment on DU145, 1.01; in the experiment on FB, 1.18; in the experiment with HEPG2, 0.56; with OVCAR4 it was 1.35.

For the compound `Nc1ccc(S(N)(=O)=O)cc1` [Sulfanilamide], the Euclidean distance is 0.866 in the experiment on 786-O; 0.563 with A549; 0.913 in the experiment with DU145; 0.819 in the experiment with FB; 0.645 in the experiment on HEPG2; 1.21 with OVCAR4.
